Compounds without any hit were thinned out: in the full panel of roughly 83,000, 20% have a hit.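 Compound tested at a single concentration for 48 hours in 96-well plates; a percent growth value below 10 was scored as active.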 Unmarked numbers belong to inactive results. Activity calls are given as the source filed them.
Assays:
Assay in all cases: NCI-60 one-dose screen, 48 h (100 = growth as untreated, 0 = no growth, -100 = all killed)
Conditions in all cases: 10 µM unless noted
SR leukemia = test system: SR leukemia
RPMI-8226 leukemia = test system: RPMI-8226 leukemia
OVCAR-8 ovarian = test system: OVCAR-8 ovarian
OVCAR-5 ovarian = test system: OVCAR-5 ovarian
OVCAR-4 ovarian = test system: OVCAR-4 ovarian
SK-OV-3 ovarian = test system: SK-OV-3 ovarian
IGROV1 ovarian = test system: IGROV1 ovarian
HS 578T breast = test system: HS 578T breast
NCI/ADR-RES ovarian = test system: NCI/ADR-RES ovarian

Row | SMILES | growth (SR leukemia) | growth (RPMI-8226 leukemia) | growth (OVCAR-8 ovarian) [%] | growth (OVCAR-5 ovarian) [%] | growth (OVCAR-4 ovarian) [%] | growth (SK-OV-3 ovarian) | growth (IGROV1 ovarian) | growth (HS 578T breast) | growth (NCI/ADR-RES ovarian)
1 | COc1cccc2c1C=CC1(O2)Oc2cccc(OC)c2C=C1C (configuration not stated) | 12.8% | 18.9% | 23.5 | 29.6 | 85.3 | 65.5% | 27.9% | 20.8% | 4.87% (active)
2 | CC1=Cc2ccccc2OC12C=Cc1ccccc1O2 (configuration not stated) | 103% | 104% | 103 | 102 | 105 | 102% | 69.1% | 106% | 98.6%
3 | CN1CCN(c2ccc(Nc3nc(NCCNS(=O)(=O)c4ccccc4)c4sccc4n3)cc2)CC1 | 117% | 102% | 106 | 102 | 92.5 | 107% | 95.9% | 88.1% | 101%
4 | COc1ccc(-c2c3c(cn2Cc2cccc(OC)c2)-c2oncc2CCC3)cc1 | 89.2% | 93.6% | 98.5 | 108 | 100 | 98.3% | 94.3% | 101% | 97%
5 | N#Cc1c(-c2ccc(F)cc2)cc(-c2c[nH]c3ccccc23)nc1-c1c[nH]c2ccccc12 | 89.1% | 101% | 100 | 109 | 101 | 96.9% | 102% | 95.2% | 103%
6 | Nc1cc(C(=O)N/N=C\c2ccc(OC(F)F)c(OC3CCCC3)c2)nn1CC(O)c1ccccc1 (configuration not stated) | 88.1% | 87.5% | 96.9 | 108 | 91.4 | 105% | 108% | 109% | 109%
7 | COC(=O)CNC(=O)c1cccc(-c2cc(=O)c3c(OC)c(OC)c(OC)cc3o2)c1 | 85% | 94.8% | 98 | 98.1 | 102 | 118% | 99.1% | 99.7% | 99.5%
8 | Cc1cc(=O)[nH]c(O)c1C#N | 99.3% | -72% (active) | 102 | 97.2 | 98.3 | 106% | 103% | 116% | 106%
9 | O=C(COc1ccc(/C=C2\C(=O)Nc3ccc(Cl)cc32)cc1)Nc1ccc(Cl)cc1 | 44.9% | 68.7% | 60.1 | 69.8 | 59.2 | 88.3% | 59.8% | 77.6% | 59.6%
10 | Brc1ccc(-c2cc(-c3ccc4c(c3)OC=CO4)n[nH]2)s1 | 54.7% | 93.6% | 96.4 | 105 | 88 | 88.1% | 81% | 92.2% | 76.8%
11 | CCCCOc1ccc(S(=O)(=O)N2CCN(c3nc(C)cc(N4CCOCC4)n3)CC2)cc1 | 42.4% | 3.95% (active) | 45 | 50.4 | 49 | -11.6% (active) | 7.73% (active) | 63.6% | 25.4%
12 | O=C(COc1ccc(/C=C2\C(=O)Nc3cc(Cl)ccc32)cc1)Nc1ccc(Cl)cc1 | 54.8% | 60.4% | 63.4 | 67.7 | 66.5 | 87.1% | 73.3% | 79.1% | 66.8%
13 | Cc1ccccc1Nc1nc(SC(C)C)nc(-c2ccccc2)c1C#N | 89.6% | 83.8% | 19.9 | 71.9 | 13.4 | 94.3% | -50.3% (active) | 63.1% | 34.7%
14 | Cc1ccc(C(=O)CSc2nnc(-c3ccc(-c4ccc(Cl)cc4)nc3C)o2)cc1 | 96.5% | 96.7% | 107 | 102 | 101 | 98.1% | 91.6% | 102% | 100%
15 | Clc1ccc2[nH]cc(-c3nn4cc(-c5ccncc5)nc4s3)c2c1 | 28.8% | 53.2% | 10.6 | 98.8 | 43.2 | 15.4% | 44.6% | 31.2% | 2.69% (active)
16 | Clc1ccc2[nH]cc(-c3nn4cc(-c5cccnc5)nc4s3)c2c1 | 109% | 86.9% | 103 | 108 | 105 | 91% | 87.9% | 93.6% | 102%
17 | CNC(=O)c1cc(Oc2ccc3c(c2)sc2nc(-c4ccc(N(C)C)cc4)cn23)ccn1 | 13.2% | 6.21% (active) | 14 | 39.4 | 70.7 | 49.2% | 21.5% | 44.1% | 0.629% (active)
18 | Fc1ccc(-c2cn3c(-c4c[nH]c5ccc(Br)cc45)csc3n2)cc1 | 88.7% | 77.8% | 74.8 | 73.8 | 34.3 | 84.4% | 63.7% | 14% | 48.7%
19 | CC(C)(C)OC(=O)NCc1ccc(CNc2c([N+](=O)[O-])cnc3ccccc23)cc1 | 37.1% | 43.6% | 63.4 | 93.6 | 54.8 | 68% | 76.5% | 76.9% | 38.2%
20 | COC(=O)[C@@H](Cc1c[nH]c2ccccc12)NC(=O)CCCCOc1cc(O)c2c(=O)cc(-c3ccccc3)oc2c1 | 72.3% | 71.8% | 87.5 | 104 | 80 | 97.7% | 87.5% | 80.9% | 80.9%
21 | COc1ccc(/C=N/NC(=O)c2c(N)nn(C)c2Nc2ccccc2)cc1Oc1ccccc1 | 87.8% | 82.1% | 87.7 | 92.4 | 92.2 | 112% | 93.5% | 93.6% | 92.6%
22 | CN1CCN(CCNc2nc(-c3cccc(NS(=O)(=O)c4cccc5c(N(C)C)cccc45)c3)cs2)CC1 | 23.4% | 35.8% | 75.9 | 90.3 | 71.5 | 91.6% | 78.5% | 87.9% | 86.9%
23 | CCS(=O)(=O)Nc1ccc(C(=O)CC2(O)C(=O)Nc3ccccc32)cc1 (configuration not stated) | 99.2% | 101% | 101 | 102 | 108 | 105% | 90% | 104% | 96.7%
24 | O=c1c2cc(-c3ccc(F)cc3F)ccc2n(Nc2ccccc2)c(=O)n1-c1cccc(C(F)(F)F)c1 | 9.45% (active) | -6.8% (active) | 13.3 | 79.3 | 30.7 | 8.64% (active) | 17.4% | -3.07% (active) | 3.74% (active)
25 | CCNC(=O)Oc1ccc(/C(=C(/C)c2ccc(OC)cc2)c2ccc(OCCN3CCCCCC3)cc2)cc1 | -20.7% (active) | 12.1% | 68.4 | 72.7 | 62.7 | 79% | 65.4% | 16.2% | 59.4%
26 | CCc1cccc2c3c(sc12)C(c1ccc(F)cc1)C(C#N)=C(/N=C/c1ccc(Cl)cc1)O3 (configuration not stated) | 18.8% | 21.5% | 13.6 | 29.1 | 80.6 | 42.6% | 29.9% | -1.77% (active) | 7.87% (active)
27 | COC(=O)CCCNCCCn1ccc2cc(NCc3cccc(-c4ccccc4)c3C)ccc21 | -14.7% (active) | 28.3% | 85.2 | 85.4 | 67.6 | 92.8% | 67.1% | 81.8% | 79.4%
28 | CN1CCN(CC#CCn2c3c(c4ccccc42)C[C@]2(C)[C@H]4CC=C5[C@@H]6CC(C)(C)CC[C@]6(C(=O)N6CCOCC6)CC[C@@]5(C)[C@]4(C)CC[C@H]2C3(C)C)CC1 | -4.82% (active) | 45.5% | 84.8 | 87.2 | 88.1 | 103% | 77.6% | 91.3% | 76.8%

— PubChem BioAssay (NCI)
